The compounds below were run on T1, DCAMKL2. Conditions: concentration: 1 μM, replicates: in singlicate; n = 1.
T1 construct: gene DCLK2
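Note: KINOMEscan kinase panel screen.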

Q: For `CCc1ccc(-c2ccc3c(c2)-c2nn(C)cc2S(=O)(=O)N3C)cc1`, which “%Inh” value is on record?
A: The value was 0%.

Q: `Nc1n[nH]c2ncc(-c3ccccc3)cc12` [SB-517081] was tested. Which “%Inh” value did it give?
A: The value was 13%.

Q: Which “%Inh” value does the source give for `Cc1nc(N(C)[C@H]2CN(C(=O)CC#N)CC[C@H]2C)c2cc[nH]c2n1` here?
A: The value was 0%.

Q: For `COc1ccc(-c2coc3ccc(-c4nnc(SCc5cccc(C#N)c5)o4)cc23)cc1`, which “%Inh” value is on record?
A: The value was 0%.

Q: For `CCC(=O)c1c(-c2ccccc2)c2cc(Cl)ccc2c(=O)n1Cc1cc(S(C)(=O)=O)n(CCC(C)(C)O)n1`, which “%Inh” value is on record?
A: The value was 22%.

Q: How did the “%Inh” value turn out when `COc1cc2ncn(-c3cc(OCc4ccncc4)c(C(N)=O)s3)c2cc1OC` [GSK336313] was run?
A: Its value is 0%.

Q: `Nc1nccc2scc(-c3ccc4c(c3)CCN4C(=O)Cc3ccccc3)c12` [GSK2576924] was tested. Which “%Inh” value did it give?
A: The value was 0%.

Q: For `COC(=O)c1c(-c2ccccc2)c2cc(Br)ccc2c(=O)n1Cc1ccc(S(C)(=O)=O)cc1`, which “%Inh” value is on record?
A: The value was 0%.

Q: `CCCC(=O)Nc1n[nH]c2ncc(-c3cccc4ccccc34)cc12` [SB-642057] was tested. Which “%Inh” value did it give?
A: Its value is 0%.

Q: How did the “%Inh” value turn out when `O=C1NC(=O)C(c2ccccc2)=C1Nc1cccc(O)c1` [SB-390534] was run?
A: Its value is 0%.

Q: With `Cc1nn2c(=O)cc(N3CCOCC3)nc2n1Cc1cccc(Cl)c1Cl` [GSK2342769] as the compound, how does the “%Inh” value read?
A: Its value is 0%.

Q: Which “%Inh” value does the source give for `C[C@@H]1CC[C@H](C(=O)NC2CCCCC2)CN1c1cc(-c2ccc3c(N)n[nH]c3c2)nc(N)n1` [GSK2291363] here?
A: Its value is 24%.

Q: How did the “%Inh” value turn out when `Nc1ncnc2c1ncn2-c1cccc2ccccc12` [SKF-97184] was run?
A: Its value is 13%.

Q: `COc1cc2ncn(-c3cc(OCc4ccncc4Br)c(C(N)=O)s3)c2cc1OC` [GW854278] was tested. Which “%Inh” value did it give?
A: Its value is 2%.

Q: How did the “%Inh” value turn out when `COc1cc2ncn(-c3cc(OCCCc4ccccc4)c(C(N)=O)s3)c2cc1OC` [GSK205189] was run?
A: The value was 17%.

Q: `O=C(Nc1n[nH]c2nc(-c3ccccc3)c(Cl)cc12)C1CC1` [SB-734909] was tested. Which “%Inh” value did it give?
A: Its value is 18%.

Q: With `COc1ccc(-c2cc3c(C)nc(N)nc3n([C@H]3CC[C@H](OCCO)CC3)c2=O)cn1` as the compound, how does the “%Inh” value read?
A: Its value is 0%.

Q: `CCC(=O)c1c(-c2ccccc2)c2cc(Cl)ccc2c(=O)n1Cc1ccc(C(=O)O)cc1` was tested. Which “%Inh” value did it give?
A: Its value is 0%.

Q: `Cc1nnc(-c2ccc(C)c(-c3ccc(C(=O)O)cc3)c2)o1` [GW608005] was tested. Which “%Inh” value did it give?
A: Its value is 0%.

Q: With `Cc1ccccc1COc1cc(-n2cnc3cc(Cl)ccc32)sc1C(N)=O` [GW813349] as the compound, how does the “%Inh” value read?
A: Its value is 2%.

Q: Which “%Inh” value does the source give for `Cc1ccc(Oc2ccc(Nc3ncnc4cc[nH]c34)cc2C)cn1` here?
A: The value was 0%.

Q: How did the “%Inh” value turn out when `CCCNC(=O)Nc1ccc(Oc2ncnc3ccn(C)c23)cc1` was run?
A: The value was 0%.

Q: `COc1cc(Nc2nccc(N3CCC(NC(=O)C4COc5ccccc5O4)C3)n2)cc(OC)c1OC` (stereo not shown) [GSK1379761] was tested. Which “%Inh” value did it give?
A: The value was 0%.

Q: Which “%Inh” value does the source give for `COc1cc2ncn(-c3cc(OCc4ccc(S(C)(=O)=O)cc4)c(C(N)=O)s3)c2cc1OC` [GW869979] here?
A: The value was 19%.

Q: `COc1cc(Nc2ccnc3ccc(C(F)(F)F)cc23)cc(OC)c1OC` [GW577382] was tested. Which “%Inh” value did it give?
A: The value was 0%.

Q: `O=C(Nc1n[nH]c2cc(-c3ccccc3F)ccc12)C1CC1` [SB-733371] was tested. Which “%Inh” value did it give?
A: The value was 0%.

Q: Which “%Inh” value does the source give for `COC(=O)c1c(-c2ccccc2)c2cc(C)ccc2c(=O)n1Cc1ccccc1` here?
A: The value was 6%.

Q: For `FC(F)(F)c1ccc(-c2ncn(CCCN3CCOCC3)c2-c2ccncc2)cc1` [SB-217780], which “%Inh” value is on record?
A: The value was 35%.

Q: `Cl.NS(=O)(=O)c1cccc(Nc2cc(-c3ccc(F)cc3)n[nH]2)c1` [GW824645] was tested. Which “%Inh” value did it give?
A: Its value is 44%.

Q: With `COc1cccc(C2=C(N(C)c3ccccc3)C(=O)NC2=O)c1` [SB-334865] as the compound, how does the “%Inh” value read?
A: The value was 0%.

Q: `Cn1c(=O)c(F)c(Nc2ccc(I)cc2F)c2c(=O)n(OC[C@H](O)CO)cnc21` was tested. Which “%Inh” value did it give?
A: The value was 20%.

Q: For `Fc1cccc(CSc2nnc(-c3ccc4c(c3)CCO4)o2)c1`, which “%Inh” value is on record?
A: The value was 0%.

Q: Which “%Inh” value does the source give for `Nc1ncnc2c1ncn2-c1cccc(F)c1` [SKF-97560] here?
A: The value was 11%.

Q: For `COc1cc(OC)cc(-c2cc3cnc(N)nc3nc2NC(=O)NC(C)(C)C)c1`, which “%Inh” value is on record?
A: Its value is 0%.

Q: `CCc1nc(-c2cccc(C)c2)c(-c2ccncc2)s1` was tested. Which “%Inh” value did it give?
A: The value was 2%.

Q: `COc1ccc(Nc2nccc(N3CCC(NS(=O)(=O)c4ccc(NC(C)=O)cc4)C3)n2)cc1` (stereo not shown) [GSK1379729] was tested. Which “%Inh” value did it give?
A: The value was 0%.

Q: Which “%Inh” value does the source give for `COc1ccc(-n2cnc3c(N)ncnc32)cc1` [SKF-97236] here?
A: The value was 0%.

— PMC5540273 (PLoS ONE, 2017)
